PubChem BioAssay (NCATS)
Records with an inconclusive call do not appear. Active and inactive are the calls of the source. Calls come from the whole dose curve; as a rule, active = well fitted cell-killing curve with a large enough effect; inconclusive = small, poorly fitted or top-dose-only effect, or effect the other way; inactive = flat fitted curve, though single readings scatter.

What was measured:
Assay in all cases: Primary qHTS to identify gynecologic anti-cancer compounds using libraries of approved drugs and bioactive compounds (AID 1345084); note: nearly all actives have a fitted effect of over 55% in size
C33A = conditions: Gynecologic cancer cell panel viability, ATPlite luminescence, 48 h; series mostly up to 57.5 µM
In short: (§1)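 48 h compound exposure at 37 C, 5% CO2; five-point qHTS. ATPlite luminescence readout of cell ATP.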

CAOV3 = conditions: Gynecologic cancer cell panel viability, ATPlite luminescence, 48 h; series mostly up to 57.5 µM
In short: as §1

CASKI = conditions: Gynecologic cancer cell panel viability, ATPlite luminescence, 48 h; series mostly up to 57.5 µM
In short: as §1

Es-2 = conditions: Gynecologic cancer cell panel viability, ATPlite luminescence, 48 h; series mostly up to 57.5 µM
In short: as §1

HeLa = conditions: Gynecologic cancer cell panel viability, ATPlite luminescence, 48 h; series mostly up to 57.5 µM
In short: as §1

Hek293T = conditions: Gynecologic cancer cell panel viability, ATPlite luminescence, 48 h, control line for the selectivity index; series mostly up to 57.5 µM
In short: as §1

JEG-3 = conditions: Gynecologic cancer cell panel viability, ATPlite luminescence, 48 h; series mostly up to 57.5 µM
In short: as §1

OV90 = conditions: Gynecologic cancer cell panel viability, ATPlite luminescence, 48 h; series mostly up to 57.5 µM
In short: as §1

PA-1 = conditions: Gynecologic cancer cell panel viability, ATPlite luminescence, 48 h; series mostly up to 57.5 µM
In short: as §1

SKOV3 = conditions: Gynecologic cancer cell panel viability, ATPlite luminescence, 48 h; series mostly up to 57.5 µM
In short: as §1

Tov-21-G = conditions: Gynecologic cancer cell panel viability, ATPlite luminescence, 48 h; series mostly up to 57.5 µM
In short: as §1

Tov112D = conditions: Gynecologic cancer cell panel viability, ATPlite luminescence, 48 h; series mostly up to 57.5 µM
In short: as §1

Measured: Potency
Potency is the fitted concentration of half-maximal effect.

C[C@@H]1C[C@@H](O)[C@@]23CO[C@@H](O)[C@@H]2CCC[C@@H]3[C@@]12C[C@@H](c1ccoc1)OC2=O
inactive: all assays above

COC(=O)CC(O)C1OC(c2ccccc2)C(O)C1O (stereo unspecified)
inactive: all assays above

C=C[C@H]1C(O[C@@H]2O[C@H](CO)[C@@H](O)[C@H](O)[C@H]2O)OC=C2C(=O)N3CCc4c([nH]c5ccccc45)C3CC21 (stereo partly specified)
inactive: all assays above

CC1=C(C(=O)O)/C(=C\CO[C@@H]2O[C@H](CO)[C@@H](O)[C@H](O)[C@H]2O)C(OC(=O)/C=C\c2ccc(O)cc2)C1 (stereo partly specified)
inactive: all assays above

CC(=O)NC1C(OC(C)(C)C2CCC3(C)C=C(C4CCC5C4(C)CC(O)C4OC(C(C)(C)O)CCC45C)CCC3O2)OC(CO)C(O)C1O (stereo unspecified)
inactive: all assays above

CN(C)CCn1cc(S(=O)(=O)c2cccc(F)c2)c2cccnc21
inactive: all assays above

COc1ccc(C2COc3cc(O)ccc3C2)c(O)c1 (stereo unspecified)
inactive: all assays above

C[C@@H]1C(=O)O[C@H](C)[C@H]1CC(=O)[C@](C)(O)[C@H]1CC[C@@]2(O)C3=CC(=O)[C@@H]4C[C@@H](O)[C@@H](O)C[C@]4(C)C3CC[C@]12C (stereo partly specified)
inactive: all assays above

CCOC(=O)c1sc(NC(=O)[C@H](C(C)C)n2c(=O)[nH]c3ccccc3c2=O)nc1C
inactive: all assays above

COC(=O)C1=COC(OC2OC(CO)C(O)C(O)C2O)C2C1C=CC2(O)CO (stereo unspecified)
inactive: all assays above

C[C@@H]1C(=O)O[C@H]2[C@H](O)C34[C@H]5C[C@@H](C(C)(C)C)C36[C@@H](OC(=O)[C@@H]6O)O[C@@]4(C(=O)O5)[C@@]12O (stereo partly specified)
inactive: all assays above

C=C1C[C@]23C[C@H]1[C@@H](O)C[C@H]2[C@@]12C=C[C@H](O)[C@@](C)(C(=O)O1)[C@H]2[C@@H]3C(=O)O
inactive: all assays above

C[C@H]1CC[C@@H]2N(C1)C[C@@H]1[C@H]([C@@H](O)[C@H](O)[C@]3(O)[C@H]1C[C@@]14OC5(O)[C@@H](C[C@@H](O)[C@@H]31)[C@]4(C)CC[C@@H]5O)[C@]2(C)O
inactive: all assays above

C[C@H](O)[C@H](O)/C=C/c1cccc(O)c1CO
inactive: all assays above

CC(=O)O[C@@H](CO[C@@H]1O[C@H](CO)[C@H](O)[C@H](O)[C@H]1O)[C@]1(C)C=C2CC[C@@H]3C(C)(C)[C@@H](O)CC[C@@]3(C)[C@@H]2CC1
inactive: all assays above

O=C(O[C@H]1[C@@H]2C[C@@H]3OC[C@](O)([C@@H]1Cl)[C@H]2C(O[C@@H]1O[C@H](CO)[C@@H](O)[C@H](O)[C@H]1O)O3)c1ccc(O)c(O)c1 (stereo partly specified)
inactive: all assays above

COc1cc(N)c(Cl)cc1C(=O)NC[C@@H]1CCN2CCC[C@@H]12
inactive: all assays above

C=C1[C@H](OC(C)=O)[C@H]2[C@@H](OC(C)=O)[C@](C)(OC(C)=O)C[C@]2(OC(C)=O)C(=O)[C@H](C)/C=C/C(C)(C)C(=O)[C@H](OC(=O)C(C)CC)[C@H]1OC(C)=O (stereo partly specified)
inactive: all assays above

COc1c/c(=C2\C=c3ccccc3=N2)[nH]/c1=C\c1[nH]c(C)cc1C
active: C33A 1.41 µM | CAOV3 10 µM | CASKI 12.6 µM | Es-2 2.51 µM | HeLa 10 µM | Hek293T 6.31 µM | JEG-3 7.94 µM | OV90 2.24 µM | PA-1 2 µM | SKOV3 10 µM | Tov-21-G 14.1 µM | Tov112D 3.55 µM

C=CC1(C)C=C2CCC3C(C)(C)C(O[C@@H]4O[C@@H](CO)[C@H](O)[C@H]4O)CCC3(C)C2CC1O[C@@H]1O[C@H](C)[C@H](O)[C@H](O)[C@H]1O (stereo partly specified)
inactive: all assays above

CC(C)(C)c1ccc(S(=O)(=O)Nc2ccc(Cl)cc2C(=O)c2cc[n+]([O-])cc2)cc1
inactive: all assays above

Cc1cccc(S(=O)(=O)N2CCC[C@@H]2CCN2CCC(C)CC2)c1
inactive: all assays above

CC(=O)c1ccc(O[C@@H]2O[C@H](CO)[C@@H](O)[C@H](O)[C@H]2O)cc1
inactive: all assays above

O=C1CC2(CCCC2)[C@H](O)C(=O)N1CCCCN1CCN(c2ncccn2)CC1
inactive: all assays above

COc1ccc(C2(O)CCC(N3CC[C@@H](NC(=O)CNC(=O)c4cccc(C(F)(F)F)c4)C3)CC2)cn1 (stereo partly specified)
inactive: all assays above

C=C1CC[C@@H]2[C@](C)(CO[C@@H]3O[C@H](CO)[C@@H](O)[C@H](O)[C@H]3O)[C@H](O)CC[C@@]2(C)[C@@H]1C/C=C1/C(=O)OC[C@H]1O
inactive: all assays above

C=C1C(=O)O[C@H]2[C@H]1CC/C(C)=C/CC[C@@]1(C)O[C@@H]21
inactive: all assays above

O=C(Nc1ccccc1-c1cn2c(CN3CCNCC3)csc2n1)c1ccc2ccccc2n1
inactive: all assays above
